Where “and” joins values, the source holds several entries; their conditions need not be identical. Identical values can stand only once. Inconclusive results are not listed. A number with no mark means an inactive call. Calls of active or inactive are those of the source. Calls come from the whole dose curve; as a rule, active = well fitted inhibition curve with a large enough effect; inconclusive = small, poorly fitted or top-dose-only effect; inactive = no such curve, though single readings can be large or run the other way.
Potency is the fitted concentration of half-maximal effect.

The nature of this test: BET inhibitor-based combinations targeting novel dependencies in MECOM-rearranged (r) AML: SET-2 cell line (AID 2202231). Note: nearly all actives have a fitted effect of over 35% in size. As to conditions: SET-2 AML cells viability, CellTiter-Glo luminescence, 48 h; viability: hits give low values, series mostly up to about 46 µM. An excerpt: Ecotropic viral insertion site 1 (EVI1) is located on chromosome 3q26.2 as part of the MECOM (MDS and EVI1 complex) locus. Under normal hematopoiesis, EVI1 is a regulator of hematopoietic stem cell maintenance and self-renewal and EVI1 levels decrease as the cells differentiate. In approximately 5-10% of de novo acute myeloid leukemia (AML) EVI1 is aberrantly expressed, including Chromosomal inv(3)(q21;q26.2) or t(3;3)(q21;q26.2) alterations (MECOM-r) that account for about 50% of AML with EVI1 overexpression 31. AMLs with high levels of EVI1 have a poor prognosis and an overall survival time averaging between 10-14 months. EVI1 overexpression confers resistance in leukemia cells, highlighting the need to develop new targeted therapies for EVI1 overexpressing AMLs.
Here, we performed an unbiased chemical drug screening by evaluating the single agent activity of a collection of 2,480 oncology-focused, approved and investigational drugs (NCATS Mechanism Interrogation Plates, MIPE v5.0) against a panel of seven AML cell lines. These included four MECOM-r cell-lines (AML-191, AML-194, UCSD-AML1 and HNT-34) and three non-MECOM-r AMLs (MV4-11, OCI-AML3 and SET-2). Exploiting the mechanistic redundancy built in the library, we identified target-level sensitivities in MECOM-r AML cells and relative activity as compared to other AML subtypes.
A collection of 2480 mechanistically annotated dugs (MIPE v5.0) was used to screen four 3q26.2 rearranged AML cell lines and three non-3q26.2 rearranged AML cell lines. This library purposely exploits redundancy by including multiple inhibitors of key onco-targets, while simultaneously encompassing mechanistic diversity, targeting more than 800 distinct mechanisms of action. Briefly, cells were seeded in 5 uL of growth media using a Multidrop Combi dispenser into 1536 well white polystyrene tissue culture treated plates (Corning) at a density of 500cells/well. For each cell-line, for each of the 2480 drugs in MIPE v5.0 library, an 11-point dose curve was generated via a 1536 pin-tool. Plates were incubated for 48 hr at standard incubator conditions, covered by a stainless steel gasketed lid to prevent evaporation. Cell viability was determined by luminescence based, Cell Titer Glo assay (Promega). In detail, 3 uL of Cell Titer Glo were added to each well and plates were incubated at room temperature for 15 min with a stainless-steel lid in place. Luminescence readings were taken using a Viewlux (PerkinElmer) with a 2 s exposure time per plate. Compound dose-response curves were normalized to DMSO and empty well controls on each plate. Quantitative drug activity data from dose-response curves was determined utilizing area Under the Curve (AUC) and Z-transformed AUC (Z-AUC, a mean-centering transformation applied to each individual cell-line screened).
For orientation: ATP-based viability assays read luminescence as a measure of living cells.
With `Cn1c(=O)c(-c2c(Cl)cccc2Cl)cc2cnc(Nc3cccc(C(=O)O)c3)nc21`, the viability is 116%.

For the compound `O=C(O)c1ccc(CCCc2ccc(OCCc3ccc(F)cc3)cc2)o1`, the Potency was 20.9 µM (active).

In the case of `C[C@H]1C[C@@H]2[C@H]([C@@H](O)C[C@@]3(C)[C@H]2CC[C@]3(O)C(=O)CO)[C@@]2(C)C=CC(=O)C=C12`, the viability was 114%.

`CC[C@@H]1C(=O)N(C)c2cnc(Nc3ccc(C(=O)NC4CCN(C)CC4)cc3OC)nc2N1C1CCCC1`: the Potency is 0.468 µM (active).

For the compound `C#CCN[C@@H]1CCc2ccccc21`, the viability was 116%.

For `NC(=O)c1ncn([C@@H]2O[C@H](CO)[C@@H](O)[C@H]2O)c1O`, the viability was 109% and 121%.

As to `O=C(O)c1cn(-c2ccc(F)cc2)c2cc(N3CCNCC3)c(F)cc2c1=O`, the viability is 96.6%.

`CN(C)C1CCN(C(=O)c2ccc(NC(=O)Nc3ccc(-c4nc(N5CCOCC5)nc(N5CCOCC5)n4)cc3)cc2)CC1`: the Potency was 4.68 µM (active).

Regarding `CC(=O)[C@]1(O)Cc2c(O)c3c(c(O)c2[C@@H](O[C@H]2C[C@H](N)[C@H](O)[C@H](C)O2)C1)C(=O)c1ccccc1C3=O`, the Potency is 0.468 µM (active).

In the case of `CCOc1cc2c(c(F)c1OCC)C(=N)N(CC(=O)c1cc(N3CCOCC3)c(OC)c(C(C)(C)C)c1)C2`, the Potency was 16.6 µM (active).

For `Cc1ccc(C(=O)Nc2cccc(C(F)(F)F)c2)cc1Nc1nc(-c2cccnc2)nc2c1cnn2C`, the Potency is 20.9 µM (active).

Regarding `COCCOc1nc(-c2ccc(Cl)c(Cl)c2)n(-c2ccc(NC(=O)CCl)cc2)n1`, the Potency is 1.86 µM (active).

For the compound `NS(=O)(=O)c1cc2c(cc1Cl)NC=NS2(=O)=O`, the viability was 111%.

As to `COC(c1ccccc1)(c1ccccc1)[C@H](Oc1nc(C)cc(C)n1)C(=O)O`, the viability was 106%.

On to `c1ccc2c(CCNc3ccc(Nc4ccncc4)cc3)c[nH]c2c1`, for which the Potency was 10.5 µM (active).

On to `Cc1ccc(C(=O)Nc2ccc(CN3CCN(C)CC3)c(C(F)(F)F)c2)cc1C#Cc1cnc2cccnn12`, for which the Potency is 7.42 µM (active).

With `COc1ccc(-n2c(C)c([N+](=O)[O-])c3ccc(O)cc32)cc1`, the viability was 107%.

Regarding `CC(=O)N1CCN(CCOc2ccc(C3CCN(C4=Nn5c(nnc5C(F)(F)F)CC4)CC3)cc2)CC1`, the Potency was 14.8 µM (active).

As for `Cc1ccc(C(C)(O)c2nc3ccccc3s2)c(C)c1` (stereo not given), the Potency was 13.2 µM (active).

As to `Nc1nc(-c2nn(Cc3ccccc3F)c3ncccc23)nc(N)c1N1CCOCC1`, the viability was 123%.

Take `CCc1cc(-c2n[nH]c(C)c2-c2ccc3c(c2)OCCO3)c(O)cc1O`: the Potency was 14.8 µM (active).

`CCCNC(=O)Nc1ccc(Oc2ncnc3cc(OC)c(OC)cc23)cc1Cl`: the viability was 92.8%.

As to `CC1=C(C(=O)Nc2cc3cn[nH]c3cc2F)C(c2ccc(C(F)(F)F)cc2)CC(=O)N1` (stereo not given), the viability was 110%.

As for `CNc1nc(Nc2ccc(C(=O)N3CCOCC3)cc2OC)ncc1Cl`, the viability was 93.5%.

For the compound `COC(=O)[C@@H]1[C@H]2C[C@H]3c4[nH]c5ccccc5c4CCN3C[C@@H]2CC[C@@H]1O`, the viability was 106%.

With `NC(=O)c1cccc(-c2cc(Nc3ccc(OC(F)(F)F)cc3)ncn2)c1`, the Potency was 20.9 µM (active).

As for `COc1cc(S(C)(=O)=O)ccc1Nc1nc2ccc(-c3ccc(NC(=O)[C@H](C)c4ccc(F)cc4)cc3)cn2n1`, the Potency is 0.235 µM (active).

Take `Nc1ncnc2c1c(-c1cccc(OCc3ccccc3)c1)cn2C1CC(CN2CCC2)C1` (stereo not given): the Potency is 16.6 µM (active).

On to `Nc1c2c(nc3ccccc13)CCCC2`, for which the viability was 102%.

For `Cc1c(F)cc(C(=O)NC2CC2)cc1-c1c(F)cn2c(C(C)(C)C)nnc2c1F`, the viability is 104%.

`Cc1c(C(=O)N2CCOc3ccc(-c4ccc(N)nc4)cc3C2)ccc(S(C)(=O)=O)c1F`: the Potency is 13.2 µM (active).

Take `OC[C@H]1O[C@@H](n2cnc3c2NC=NC[C@H]3O)C[C@@H]1O`: the viability is 108%.

As for `C=CC(=O)Nc1cccc(Oc2nc(Nc3ccc(N4CCN(C)CC4)cc3OC)ncc2Cl)c1`, the Potency is 20.9 µM (active).

As for `Cc1nc(-c2cccnc2)sc1C(=O)Nc1ccccc1-c1cn2c(CN3CCOCC3)csc2n1`, the viability is 115%.

Take `Cc1cc(C2CCCCC2)n(O)c(=O)c1`: the Potency was 18.6 µM (active).

On to `CC(COc1ccccc1)N(CCCl)Cc1ccccc1` (stereo not given), for which the viability is 99.7%.

In the case of `Cn1c(=O)c2[nH]cnc2n(C)c1=O`, the viability was 117%.

Turning to `CCC[C@H](N[C@@H](C)C(=O)N1[C@@H]2CCCC[C@H]2C[C@H]1C(=O)O)C(=O)OCC`, the viability was 110%.

Regarding `C[C@@H](c1ncncc1F)[C@](O)(Cn1cncn1)c1ccc(F)cc1F`, the viability was 105%.

As to `c1coc(CNc2ncnc3nc[nH]c23)c1`, the viability was 107%.

A word on the viability: it is a read-out of living cells in per cent, often relative to untreated cells.
